Screen size: about 52,000 compounds; about 4,300 (8.3%) were called active. Rule as the data show it: active = survival mostly below about 52% (no sharp cut-off); inactive = mostly above about 56%. The sample as a whole holds a higher share of actives than the screen did.
System: DeltatarO mutant
Test: growth inhibition of S. aureus wild type versus tarO mutant, primary screen, teichoic acid synthesis inhibitors, RN4220, OD600 (AID 463173)
Details: OD600, 18 h, stronger effect = lower value, screened at 18.75 µg/mL (by protocol)

Row | Compound | survival
1 | Cc1ccc(NC(=O)Cc2coc3c(C)c(C)ccc23)c(C)c1 | 96% (inactive)
2 | Fc1ccc(N2CCN(c3ncnc4onc(-c5ccc(Cl)cc5)c34)CC2)cc1 | 65% (inactive)
3 | Clc1ccc(Nc2nc(-c3ccccc3)c3ccccc3n2)c(Cl)c1 | 72% (inactive)
4 | Cc1ccc(CN2C(=O)C(=O)c3cc(Br)cc(C)c32)cc1 | 31% (active)
5 | O=C(Nc1ccccc1C(=O)N1CCOCC1)C1COc2ccccc2O1 (configuration not stated) | 95% (inactive)
6 | COc1cc2cc(CN(Cc3ccc4c(c3)OCO4)C(=O)NCc3ccccc3)c(=O)[nH]c2cc1OC | 102% (inactive)
7 | CC(C)Sc1ncc(Cl)c(C(=O)Nc2ccc(S(=O)(=O)N(C)c3ccccc3)cc2)n1 | 55% (inactive)
8 | CCOC(=O)C1(C)C=C(Nc2cccc(C(=O)O)c2)C(=O)N1c1ccccc1 (configuration not stated) | 73% (inactive)
9 | Cc1cc(NC(=O)CC(C)C)no1 | 69% (inactive)
10 | CCOCN(C(=O)Cn1c(CC(C)C)nc2ccccc21)c1c(C)cccc1CC | -12% (active)
11 | O=C(/C=C/c1cn(CC(O)CN2CCc3ccccc32)c2ccccc12)c1ccc(Br)cc1 (configuration not stated) | 68% (inactive)
12 | O=C(Nc1ccc(C(=O)N2CCN(c3ccc(F)cc3)CC2)cc1)c1nsc2ccccc12 | 81% (inactive)
13 | CCCN1CC=C2C(C#N)=C(N)C(C#N)(C#N)C(c3ccc(F)cc3F)C2C1 (configuration not stated) | 77% (inactive)
14 | O=C1CCSC2(C(=O)N(Cc3ccc(F)cc3)c3ccccc32)N1c1ccc(F)c(F)c1 (configuration not stated) | 83% (inactive)
15 | Cc1ccc2onc(CC(=O)N3CCN(c4cccc(Cl)c4)CC3)c2c1 | 83% (inactive)
16 | Cc1ccc(C)n1-c1nnc(N2CCC(C(=O)Nc3ccccc3Br)CC2)s1 | 91% (inactive)
17 | COc1ccc(-n2c(SCC(=O)NCc3ccccc3)nc3c([nH]c4ccccc43)c2=O)cc1 | 93% (inactive)
18 | Cc1cccc(NS(=O)(=O)c2ccc3c(c2)[C@H]2C=CC[C@H]2[C@@H](c2ccc(F)cc2)N3)c1 | 39% (active)
19 | CCc1ccc(NC(=O)CC2C(=O)N(c3cccc(C)c3)C(=O)N2Cc2cccs2)cc1 (configuration not stated) | 20% (active)
20 | COC(=O)c1ccc(NC(=O)CCS(=O)(=O)c2ccc(Br)cc2)cc1 | 77% (inactive)
21 | Cc1ccc(C(=O)Nc2nc3n(n2)C(c2ccc(F)cc2)C=C(c2ccccc2)N3)cc1 (configuration not stated) | 43% (active)
22 | Cc1nc2nc(SCC(=O)NCc3ccccc3)nn2c(C)c1Cc1ccccc1 | 8% (active)
23 | CCN(CC)CCCNC(=O)Cc1ccc(NC(=O)N2CCCCc3ccccc32)cc1 | 79% (inactive)

Row | Compound | survival
24 | Cc1ccccc1OCC(=O)Nc1nnc(S(=O)(=O)N2CCCC2)s1 | 42% (active)
25 | CCOC(=O)c1ccc(OC(=O)c2cn(-c3cccc(OC)c3)c(=O)c3ccccc23)cc1 | 85% (inactive)
26 | CCOC(=O)c1sc(NC(=O)c2cc(CC)on2)c(C(=O)OCC)c1C | 54% (inactive)
27 | Cc1ccc(NC(=O)Cn2nc(-c3ccc(Cl)cc3)c3ccccc3c2=O)cc1 | 38% (active)
28 | COc1ccccc1NC(=O)c1ccc(CN2C(=O)C(C)=C(c3ccc(C)c(C)c3)S2(=O)=O)cc1 | 83% (inactive)
29 | O=C(CSc1nc(-c2cccs2)nc2cc(=O)[nH]n12)Nc1cccc(C(F)(F)F)c1 | 94% (inactive)
30 | CC(C)c1ccc(S(=O)(=O)c2nnn3c2nc(NC2CCCC2)c2sccc23)cc1 | 65% (inactive)
31 | CCOc1ccc(Cn2c(CNS(=O)(=O)c3ccc(CC)cc3)nc3cccnc32)cc1 | 95% (inactive)
32 | O=C(Nc1cc(Cl)ccc1O)c1nc2ncccn2n1 | 74% (inactive)
33 | CC(CNc1nc2ccccc2c2nc(-c3ccccc3)nn12)c1ccccc1 (configuration not stated) | 121% (inactive)
34 | O=C(CSc1ncc(-c2ccccc2)[nH]1)Nc1ccccc1 | 64% (inactive)
35 | CSc1cccc(NC(=O)C2CCCN(S(=O)(=O)c3ccc4c(c3)CCCN4C(C)=O)C2)c1 (configuration not stated) | 71% (inactive)
36 | O=C(NCc1ccccc1)C1CCN(S(=O)(=O)Cc2ccccc2)CC1 | 98% (inactive)
37 | O=C(Cn1ncc2c([nH]c3ccccc32)c1=O)Nc1cc(F)ccc1F | 81% (inactive)
38 | Cc1ccccc1C(=O)Nc1cccc(-c2nc3cccnc3s2)c1 | 81% (inactive)
39 | O=C(CSc1nc2ccccc2n1Cc1ccccc1F)NCc1ccccc1 | 97% (inactive)
40 | Cc1cc(NC(=O)C2CCN(S(=O)(=O)c3ccc(Br)s3)CC2)ccc1Br | 79% (inactive)
41 | CCOC(=O)c1cnc2ccc(OCC)cc2c1N1CCN(c2ccccc2F)CC1 | 0% (active)
42 | CCCSc1ncc(Cl)c(C(=O)Nc2sc3c(c2C(=O)NCCOC)CCCC3)n1 | 92% (inactive)
43 | CC1CCCN(C(=O)CSc2c3c(nc4cc(Cl)ccc24)CCCC3)C1 (configuration not stated) | -5% (active)
44 | Brc1ccc(-c2nc3ccccn3c2Nc2ccc3c(c2)OCCO3)o1 | 85% (inactive)
45 | Cc1ccc(-c2onc(C)c2C)cc1S(=O)(=O)N1CCc2ccccc21 | 86% (inactive)
46 | COc1ccc(S(=O)(=O)n2nc(C)c(S(=O)(=O)N3CCCCCC3)c2C)cc1OC | 6% (active)

Row | Compound | survival
47 | Cc1ccc(NC(=O)/C(C#N)=C/c2cn(CC(=O)NCc3ccco3)c3ccccc23)cc1Cl | 64% (inactive)
48 | Cc1ccc2cc(C(c3nnnn3C3CCCC3)N3CCCc4ccccc43)c(=O)[nH]c2c1 (configuration not stated) | 97% (inactive)
49 | CCCCN(CCCC)c1nc(-c2ccccc2)nc2ccccc12 | 30% (inactive)
50 | Cc1ccc2oc(=O)c3cnn(CC(=O)Nc4cccc(C(F)(F)F)c4)c3c2c1 | 87% (inactive)
51 | COc1ccc(-c2nnc(SCC(=O)Nc3cccc(C(F)(F)F)c3)nc2-c2ccc(OC)cc2)cc1 | 87% (inactive)
52 | Cc1ccc(Cl)cc1NC(=O)Cn1c(=O)n(Cc2ccccc2)c(=O)c2oc3ccccc3c21 | 81% (inactive)
53 | COc1ccc(C(=O)NCCc2sc(-c3ccc(Cl)cc3)nc2C)c(OC)c1 | 123% (inactive)
54 | CCOC(=O)c1cnn(Cc2ccccc2)c1N | 79% (inactive)
55 | COc1cc(C(=O)Nc2ccc(-c3nc4cc(C)c(C)cc4o3)cc2)cc(OC)c1OC | 59% (inactive)
56 | Cc1ccc2nc(NN)nc(-c3ccccc3)c2c1 | 98% (inactive)
57 | O=C(NCc1ccco1)C1CCN(C(=O)N2CCOc3ccccc32)CC1 | 80% (inactive)
58 | CCOc1cccc(C(=O)Nc2c(C(=O)c3ccc(OC)cc3)oc3ccccc23)c1 | 28% (active)
59 | COc1ccc(CNC(=O)c2cc(=O)c3cc(C)ccc3o2)cc1 | 45% (active)
60 | COc1ccc(OC)c(-c2noc(N3CCN(c4ccc(Cl)cc4)CC3)n2)c1 | 88% (inactive)
61 | Cc1ccc(S(=O)(=O)N2CCOCC2)cc1C(=O)Nc1ccccc1C(=O)O | 83% (inactive)
62 | CCCCN(CCCC)CCCNC(=O)c1ccc2nc(N3CCCCC3)sc2c1 | 102% (inactive)
63 | CCc1ccc(Cn2c(CNS(=O)(=O)c3ccc([N+](=O)[O-])cc3)nc3cccnc32)cc1 | 8% (active)
64 | CSc1ccc(CCNC(=O)CCCn2c(=O)c3cccn3c3ccccc32)cc1 | 42% (active)
65 | CCOc1cccc(C(=O)Nc2ccc3oc(-c4ccncc4)nc3c2)c1 | 70% (inactive)
66 | Cc1nn2c(-c3ccccc3)cc(-c3ccccc3)nc2c1-c1ccc(Cl)cc1 | 78% (inactive)
67 | O=[N+]([O-])c1ccc(C(c2sc3nc(-c4ccco4)nn3c2O)N2CCN(Cc3ccccc3)CC2)cc1 (configuration not stated) | 79% (inactive)
68 | CCOC(=O)c1ccc2c(c1)N(CC(=O)Nc1ccc(C)cc1C)C(=O)c1ccccc1S2 | 112% (inactive)
69 | O=C(Cc1cccs1)Nc1c(C(=O)Nc2ccc(F)cc2)oc2ccccc12 | 94% (inactive)

Row | Compound | survival
70 | Cc1ccc(S(=O)(=O)c2nc(-c3ccco3)oc2SC(C)C)cc1 | 47% (inactive)
71 | O=C(NCc1ccc2c(c1)CCN2C(=O)c1ccccc1)Nc1cccc(C(F)(F)F)c1 | 123% (inactive)
72 | COc1cc(C)ccc1OCCSc1nc2ccc(NC(=O)c3ccco3)cc2s1 | 62% (inactive)
73 | O=C(CSc1nc2ccccc2n1Cc1ccccc1)NCc1ccccc1 | 95% (inactive)
74 | CC(C)(C)OC(=O)N1CCC(c2c(C(=O)NCCN3CCc4ccccc4C3)cnn2-c2ccc(F)cc2F)CC1 | 70% (inactive)
75 | Cc1cc(C)cc(NC(=O)CSc2nnc(CNC(=O)c3c(F)cccc3Cl)o2)c1 | 132% (inactive)
76 | COc1cccc(NC(=O)Cn2nc(N3CCN(c4ccccc4)CC3)ccc2=O)c1 | 77% (inactive)
77 | O=c1c2cnn(-c3ccc(Cl)cc3)c2ncn1Cc1ccc(Cl)cc1Cl | 102% (inactive)
78 | CCOc1ccc(NC(=O)CSc2nc(-c3ccc(OC)cc3)nc3c2Cc2c(CO)cnc(C)c2O3)cc1 | 79% (inactive)
79 | CCOc1ccc(CNCc2c(C(=O)O)n(Cc3ccc(OC)cc3)c3ccccc23)cc1 | 82% (inactive)
80 | CCOC(=O)N1CCN(Cc2nc3cc(NC(=O)c4ccc([N+](=O)[O-])cc4)ccc3n2C(C)C)CC1 | 75% (inactive)
81 | COc1ccc(C2=CC(c3ccccc3F)n3ncc(C(=O)Nc4ccc(C)cc4)c3N2)cc1 (configuration not stated) | 107% (inactive)
82 | Cc1ccc(-n2nc3c(=O)n(C(C)C(=O)O)nc(C)c3c2C)cc1 (configuration not stated) | 101% (inactive)
83 | CCc1ccc(OCC(=O)N(Cc2ccc(C)o2)C2CCS(=O)(=O)C2)cc1 (configuration not stated) | 110% (inactive)
84 | COc1ccc(C(=O)c2cn(Cc3ccccc3OC)c3cc4c(cc3c2=O)OCO4)cc1 | 95% (inactive)
85 | COc1ccccc1CNC(=O)c1ccc2c(c1)N(Cc1c(F)cccc1Cl)C(=O)CS2 | 43% (active)
86 | CC(=O)N1CCCc2cc(S(=O)(=O)N(CCN(C)C)Cc3ccccc3)ccc21 | 102% (inactive)
87 | COc1ccc(C(=O)NCC(c2ccc3c(c2)OCO3)N2CCN(C)CC2)cc1 (configuration not stated) | 47% (active)
88 | COc1ccc(CNC(=O)c2ccc3nc(-c4ccc(F)cc4)c(-c4ccc(F)cc4)nc3c2)cc1 | 78% (inactive)
89 | CC(C)c1ccc(NS(=O)(=O)c2cc(Br)cc3c2N(C(=O)C2CC2)CC3)cc1 | 56% (inactive)
90 | COc1ccc(CNC(=O)C2CCN(S(=O)(=O)N3CCC(C)CC3)CC2)c(OC)c1 | 89% (inactive)
91 | CCC(C(=O)NCc1ccccc1)n1nc(C)c2sc3ccccc3c2c1=O (configuration not stated) | 70% (inactive)
92 | CCc1cccc(C)c1NC(=O)CSc1nc(C)cc(C)c1C(=O)Nc1ccccc1 | 44% (inactive)
